The source made the active and inactive calls. Calls follow the shape of the dose curve; as a rule, active = well fitted inhibition curve with a large enough effect; inconclusive = small, poorly fitted or top-dose-only effect; inactive = no such curve, though single readings can be large or run the other way.

The nature of the assay: qHTS assay for measurement of the activity of small molecule inhibitors on Zika virus induced Caspase-3 activity in human astrocytoma cells (AID 1224859). The settings on record: SNB-19 ZIKV-induced caspase-3/7, luminescence, 6 h; series mostly up to 45.7 µM. A digest of the protocol: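 Percent inhibition of virus-induced caspase-3/7 signal is calculated against uninfected and ZIKV-infected control cells. Cells are SNB-19, infected at 2 FFU/cell for 6 h after 1 h compound exposure.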
In general terms: qHTS replaces the single test concentration by a dilution series.
As for `CC(=O)c1ccc2c(c1)N(CCCN1CCC(CCO)CC1)c1ccccc1S2`, the compound was called inactive.

For the compound `CC(=O)O[C@H]1C[C@@H]2CC[C@@H]3[C@H](CC[C@@]4(C)[C@H]3C[C@H]([N+]3(C)CCCCC3)[C@@H]4OC(C)=O)[C@@]2(C)C[C@@H]1[N+]1(C)CCCCC1`, the call was inactive.

`C[C@]12CC[C@@H]3c4ccc(O)cc4CC[C@H]3[C@@H]1CC[C@@H]2O`: the result was inactive.

On to `CCCCOc1ccc(C(=O)CCN2CCCCC2)cc1`, for which the compound was called inactive.

`COc1ccc(/C=C/C(=O)c2ccc(OC)cc2OC)cc1`: the compound was classed as inactive.

With `O=C(CCCN1CCC(O)(c2ccc(Br)cc2)CC1)c1ccc(F)cc1`, the call was inactive.

On to `CCCCCCCCCCOCC(O)CN` (stereo unspecified), for which the compound was classed as inactive.

Turning to `C1CCc2nnnn2CC1`, the compound was classed as inactive.

For the compound `CCCCc1nc(Cl)c(CO)n1Cc1ccc(-c2ccccc2-c2nn[nH]n2)cc1`, the call was inactive.

In the case of `CCN(CC)CCOc1ccc(C(O)(Cc2ccc(Cl)cc2)c2ccc(C)cc2)cc1` (stereo unspecified), the result was inactive.

Consider `CCN(CCCc1ccccc1)CCCc1ccccc1`, for which the compound was classed as inactive.

With `CCC(NC(C)C)C(O)c1ccc(O)c(O)c1` (stereo unspecified), the result was inactive.

Turning to `CCCCC1=NC2(CCCC2)C(=O)N1Cc1ccc(-c2ccccc2-c2nn[nH]n2)cc1`, the compound was classed as inactive.

For the compound `CCOC(=O)c1cccc(N)c1`, the result was inactive.

On to `CO/N=C1\CN(c2nc3c(cc2F)c(=O)c(C(=O)O)cn3C2CC2)CC1CN` (stereo unspecified), for which the outcome was inactive.

With `CCCCCCCCCCCCCCCC[N+](C)(C)CC`, the compound was called inactive.

In the case of `CCOC(=O)COc1ccc2c(C)c(CCN(CC)CC)c(=O)oc2c1Cl`, the compound was called inactive.

With `Nc1ccc(C(=O)O)cc1`, the compound was called inactive.

In the case of `N[C@H](CO)C(=O)O`, the call was inactive.

On to `COc1cc(C(=S)N2CCOCC2)cc(OC)c1OC`, for which the call was inactive.

In the case of `C=C1C(=C/C=C2\CCC[C@]3(C)[C@@H]([C@H](C)/C=C/[C@@H](O)C4CC4)CC[C@@H]23)C[C@@H](O)C[C@@H]1O`, the compound was classed as inactive.

For the compound `CCOC(=O)n1ccn(C)c1=S`, the result was inactive.

Take `N[C@@H](Cc1cnc[nH]1)C(=O)O`: the compound was classed as inactive.

Consider `O=S1(=O)c2cccc3cccc(c23)N1CCCN1CCN(c2ccc(F)cc2)CC1`, for which the call was inactive.

As for `CCCCOc1ccc(OCCCN2CCOCC2)cc1`, the call was inactive.

On to `CN1CCC(=C2c3ccccc3Sc3ccccc32)CC1`, for which the result was inactive.

Turning to `CN(C/C=C/c1ccccc1)Cc1cccc2ccccc12`, the result was inactive.

`NC(=O)CC[C@@H]1NC(=O)[C@H](Cc2ccccc2)NC(=O)[C@H](Cc2ccc(O)cc2)NC(=O)CCSSC[C@@H](C(=O)N2CCC[C@H]2C(=O)N[C@@H](CCCN=C(N)N)C(=O)NCC(N)=O)NC(=O)[C@H](CC(N)=O)NC1=O`: the compound was classed as inactive.

As for `CC(C)C[C@H]1C(=O)N2CCC[C@H]2[C@]2(O)O[C@](NC(=O)[C@@H]3C=C4c5cccc6[nH]c(Br)c(c56)C[C@H]4N(C)C3)(C(C)C)C(=O)N12`, the compound was classed as inactive.

Take `O=C(COc1ccc(Cl)cc1)N1CCN(Cc2ccc3c(c2)OCO3)CC1`: the compound was called inactive.

`CCCCCCC[N+](CC)(CC)CCCCc1ccc(Cl)cc1`: the call was inactive.

Regarding `C[C@]12CCC(=O)C=C1[C@@H]1C[C@@H]1[C@H]1[C@@H]3[C@@H]4C[C@@H]4[C@@]4(CCC(=O)O4)[C@@]3(C)CC[C@@H]12`, the compound was called inactive.

For `C[C@@H]1CN(CCCn2c3ccccc3c3ccccc32)C[C@H](C)N1`, the outcome was inactive.

For `O=C(O)c1cc2cc(Cc3cccnc3)ccc2o1`, the call was inactive.

As to `CCCSS/C(CCO)=C(\C)N(C=O)Cc1cnc(C)nc1N`, the outcome was inactive.

As for `NCCc1ccn[nH]1`, the call was inactive.

The values above are taken from PubChem BioAssay (NCATS).
